From PubChem BioAssay
An excerpt weighted towards active compounds, which were near 6.6% of everything screened.
HepG2 tox – counter-screen for TGF-b inhibitors: cytotoxicity in HepG2 cells. HepG2 CAGA-GFP viability, ATP luminescence, 18 h. Potency, µM (titrated, usually from 46.1 µM), without a hit: at the top dose activity change, negative = cytotoxicity, actives largely listed as cytotoxic. hit rate 0.76% among 410,000. AID 588856
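HepG2 CAGA-GFP cells (1000/well, DMEM with 1% FBS) received compound, then TGF-beta at 500 pg/mL final, and were incubated 18 hours at 37 degrees C. Viability was read by CellTiter-Glo luminescence. Media-only wells were set as complete cell-killing and DMSO as no toxicity.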
HT1080 IDH1KD tx – kills HT-1080 cells with IDH1 knockdown; Potency, µM (highest dose often 46.1 µM), for the others: at the highest dose activity, negative = toxicity, hits mostly cytotoxic; HT-1080 IDH1 knockdown viability, ATP luminescence, 48 h; hit rate 2% among 360,000; AID 686971;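 further: 0% = DMSO wells and -100% = cell-free medium wells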
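Knockdown cells (IDH1KD HT-1080) received compounds 2 h after plating at 750 cells/well and were kept 48 h at 37 °C in 5% FBS RPMI. A CellTiter-Glo luminescence read gave % activity for curve fitting.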
TGFb SMAD3 inh – inhibitors of TGF-b signaling | hit rate 1.2% among 410,000 | Potency, µM (titrated, usually from 46.1 µM), without a hit: at the highest dose activity, negative = inhibition, actives largely listed as inhibitors | AID 588855 | HepG2 CAGA-GFP TGF-b/SMAD3 reporter, GFP fluorescence, 18 h; TGF-beta stimulated, 500 pg/mL final; further: on the % scale 0 is the no-effect control and ±100 the full control effect; nearly all actives have a fitted effect of over 65% in size
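Cell-based qHTS in HEPG2 carrying a CAGA-GFP Smad reporter; compounds added before 500 pg/mL final TGF-beta, 18 h incubation at 37 degrees C, GFP fluorescence quantified per cell by imaging cytometry.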
HT1080NT lethal – kills 2HG-producing HT-1080-NT fibrosarcoma cells; HT-1080-NT fibrosarcoma viability, CellTiter-Glo ATP luminescence, 48 h; Potency, µM (top dose mostly 46.1 µM), for inactives: at the top dose activity, negative = less viability, usual class: cytotoxic; hit rate 1.6% among 360,000;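 further: NT is the 2HG producing partner of a matched IDH1 knockdown line; 0% = DMSO-treated cells and -100% = media-only wells without cells; nearly all actives have a fitted effect of over 55% in size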
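Toxicity toward the 2HG-producing NT line was scored as %Activity, normalised to DMSO and no-cell wells, from CellTiter-Glo luminescence after 48 hours' treatment.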
KB-3-1 tox – kills parental KB-3-1 adenocarcinoma cells; Potency, µM (doses to about 46.1 µM), hits mostly cytotoxic; AID 1347075; hit rate 1.4% among 400,000; KB-3-1 viability, CellTiter-Glo ATP luminescence, 72 h; further: on the % scale 0 is the no-effect control and ±100 the full control effect; nearly all actives have a fitted effect of over 60% in size
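Screening of KB-3-1 cells (DMEM, 10% FBS, phenol-red free) ran from lowest to highest compound concentration; after 72 h at 37 °C viability was read luminescently and curves fitted.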
KB-V1 MDR tox – KB-V1 MDR subline cytotoxicity; KB-V1 MDR cells viability, CellTiter-Glo, 72 h; Potency, µM (doses to about 46.1 µM), most hits filed as cytotoxic; hit rate 3.4% among 400,000; further: on the % scale 0 is the no-effect control and ±100 the full control effect; nearly all actives have a fitted effect of over 60% in size
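Cytotoxicity via CellTiter-Glo luminescence after 72 h compound exposure at 37 degrees C. Cells: drug-selected KB-V1 line, DMEM phenol-red free plus 10% FBS. Compounds tested at multiple concentrations; normalized data fitted to concentration-effect curves.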
Numbers without * were called inactive; i = inactive; u = inconclusive; x = no result shown; ! = not active in a repeat. The call rests on the fitted dose curve; in most records, active means well fitted curve in the direction sought with a large enough effect; inconclusive means small, poorly fitted or top-dose-only effect, or another doubt; inactive means no such curve, though single readings can be large; an effect the other way counts as inactive or inconclusive. Potency means the concentration at half of the fitted maximal effect.

SMILES	HepG2 tox	HT1080 IDH1KD tx	TGFb SMAD3 inh	HT1080NT lethal	KB-3-1 tox	KB-V1 MDR tox
CCN(CC)S(=O)(=O)c1ccc(Cl)c(NC(=O)CSc2cccc[n+]2[O-])c1	0%	3%	-11%	4%	i	u
CCOC(=O)N1CCN(C(=O)c2ccc(Oc3ccc([N+](=O)[O-])cc3)cc2)CC1	0%	-18%	-24%	-1%	i	7.3µM*
COc1ccc(COc2cc(-c3cccc(OC)c3)nc3ccc(NC(=O)c4ccc(OC)cc4)cc23)cc1	18%	4.6µM*	u	5.2µM*	4.1µM*	i
c1ccc(-c2nc(NCCCN3CCOCC3)c3ccccc3n2)cc1	-32%	-14%	1%	-1%	i	6.5µM*
COc1ccc(NC(=O)CCCn2nc(C)c3sc4ccccc4c3c2=O)cc1	11%	x	43%	x	i	i
Cc1ccc(C(=O)NNC2=Nc3cccc4cccc2c34)cc1	-32%	-2%	-2%	-2%	u	9.2µM*
CN(C)CC/C=C1\c2cc(F)ccc2CSc2ccccc21	-38%	-17%	7%	-18%	i	21µM*
COC(=O)c1ccc(OCC(=O)c2ccc(O)cc2O)cc1	-29%	-19%	2%	-3%	u	23µM*
COc1ccccc1-c1cc(C(F)(F)F)nc(S(=O)(=O)CCCC(=O)Nc2cc(Br)ccc2O)n1	-28%	x	-27%	x	i	i
Cc1c(C(=O)NCc2cccc(Cl)c2)sc(=O)n1Cc1ccc(C(=O)N(C)C)cc1	2%	-8%	-10%	-16%	u	21µM*
Cc1cc(C)c(S(=O)(=O)Nc2ccc3c(c2)CCC3)c(C)c1	-87%	u	18µM*	23µM*	i	u
CCOC(=O)c1ccc(Oc2cn[nH]c2-c2ccc(O)cc2O)cc1	-17%	-5%	u	1%	23µM*	i
COc1ccc2c(CC(=O)N(C)CC3COc4ccccc4O3)coc2c1 (stereo not given)	-13%	0%	-51%	-15%	i	18µM*
Cc1ccc2nc(SCc3nc4c(cnn4-c4ccccc4)c(=O)[nH]3)[nH]c2c1	-22%	9%	-19%	7%	2.6µM*	2.3µM*
CCCCCCC(=O)N=Nc1c(O)[nH]c2ccc([N+](=O)[O-])cc12	0%	15%	10%	5%	i	i
COc1ccc(C)cc1NC(=O)c1cc2c(=O)n(Cc3cccnc3)ccc2nc1C	-4%	x	26%	x	i	i
COc1cccc(CNc2nc3cc(-c4ccc(OC)c(OC)c4)sc3c(=O)n2C)c1	-3%	10%	2%	-6%	i	i
CCOc1ccc(C(=O)Nc2cccc(NC(=O)c3ccc(Cl)cc3Cl)c2)cc1	-64%	x	11µM*	x	x	x
CCCNC(=O)C1(C)CCCN(Cc2ccc(C(=O)OCC)o2)C1 (stereo not given)	1%	4%	4%	21%	i	i
COc1ccc2nc(SCC(=O)N3CC(=O)Nc4ccccc43)c(C#N)cc2c1	-10%	u	6%	u	2.6µM*	u
COc1cccc(NC(=O)C(NCC2CCCCC2)c2ccccc2)c1 (stereo not given)	-43%	0%	15%	1%	i	i
Cc1ccc(OCC(=O)Nc2cccc(-c3nnc(-c4ccccc4)o3)c2)cc1	-15%	18%	0%	0%	i	2.3µM*
CCCCN(CC)CCNC(=O)C1CCCN(c2ncnc3onc(C)c23)C1 (stereo not given)	0%	x	-10%	x	i	i
O=C(NCc1ccc2c(c1)OCO2)c1ccc2c(c1)N(Cc1cccc(Cl)c1)C(=O)c1ccccc1S2=O (stereo not given)	-5%	x	-4%	x	x	x
OC(CNCc1ccc(-c2ccccc2)cc1)c1ccccc1 (stereo not given)	22µM*	29µM*	u	21µM*	u	u
SMILES	HepG2 tox	HT1080 IDH1KD tx	TGFb SMAD3 inh	HT1080NT lethal	KB-3-1 tox	KB-V1 MDR tox
Cc1ccc(C)c(Nc2ncnc3onc(C)c23)c1	-1%	x	4%	x	i	i
COC(=O)c1ccccc1-c1ccc(/C=N/NC(=O)c2cc3ccccc3o2)o1	-8%	-2%	u	-2%	u	13µM*
COc1cc(OC)cc(-c2c(-c3cccs3)c3cc(-c4ccn[nH]4)ccc3n2C)c1	-6%	u	16µM*	u	u	i
CCc1ccccc1NC(=O)c1noc2c1CC(C(C)(C)C)CC2 (stereo not given)	-19%	x	2%	x	i	i
O=C(NC(=S)Nc1ccc(S(=O)(=O)Nc2nccs2)cc1)c1cccnc1	5%	19%	0%	-1%	i	i
CC(CCc1ccccc1)NCC(O)COc1ccccc1 (stereo not given)	-21%	5%	-2%	0%	i	i
CC(C)(C)n1ncc2c(=O)n(Cc3ccc(C#N)c(F)c3)cnc21	-1%	x	-3%	x	x	x
Cc1ccc(S(=O)(=O)c2nc(-c3ccccc3Br)oc2N(C)C)cc1	-33%	u	u	-23%	u	u
Nc1c2c(nc3sc4c(c13)CCCCC4)CCCCC2	-36%	10%	-22%	3%	u	8.2µM*
O=C(NC1CCCCC1)C(C1CC1)n1c(=O)c(-c2cc3ccccc3[nH]2)nc2ccccc21 (stereo not given)	x	-47%	x	u	u	23µM*
COc1cc(S(=O)(=O)N2CCN3CCCC3C2)ccc1-n1cnnn1 (stereo not given)	6%	4%	1%	8%	i	i
C1CCCCCC(NCCN2CCNCC2)CCCCC1	-7%	18µM*	u	21µM*	16µM*	u
CCN(CC)C(=O)c1csc(Nc2ccc(C)cc2)n1	-22%	3%	2%	23%	i	15µM*
CC(C)CNC(=O)c1cccc(NC(=O)CSc2ccccc2)c1	-30%	13%	-12%	9%	u	i
CC(=O)C1=C(c2ccccc2)N(C(C)=O)n2c(nnc2C2CCCCC2)S1	11µM*	x	11µM*	x	x	x
Cc1ccc(NC(=O)CN(c2ccccc2)S(=O)(=O)N(C)C)cc1Cl	-35%	x	u	x	u	12µM*
